Assay results reported in PubChem BioAssay (NCI).
Compounds without any hit were thinned out: in the full panel of roughly 79,000, 15% have a hit. Active and inactive are the calls of the source. Rule as the data show it: active = growth inhibition above about 70%; inactive = the rest.

Key:
[1] = NCI Yeast Anticancer Drug Screen. Data for the mlh1 strain (AID 171);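 also: 0% = growth of vehicle-treated control cultures of the same strain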; conditions: S. cerevisiae mlh1 strain growth inhibition, hits give high values
How it was run: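 Test agents were incubated with yeast bearing a defined DNA damage repair or cell cycle control alteration; values are growth inhibition normalised to vehicle-treated cultures.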

[2] = NCI Yeast Anticancer Drug Screen. Data for the sgs1 strain (AID 173);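 also: 0% = growth of vehicle-only control cultures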; conditions: S. cerevisiae sgs1 mutant, hits give high values
How it was run: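 Strain with an altered DNA repair or cell cycle pathway exposed to compound. Growth then measured. Value = inhibition versus vehicle control.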

[3] = NCI Yeast Anticancer Drug Screen. Data for the mlh1 rad18 strain (AID 175); conditions: S. cerevisiae mlh1 rad18 strain growth inhibition, hits give high values
How it was run: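 A repair-deficient yeast strain is exposed to test compound, and growth is scored relative to vehicle-treated controls.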

[4] = NCI Yeast Anticancer Drug Screen. Data for the rad18 strain (AID 177); conditions: S. cerevisiae rad18 mutant growth inhibition, hits give high values
How it was run: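 DNA-repair-defective yeast; compound treatment; growth inhibition scored against vehicle.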

[5] = NCI Yeast Anticancer Drug Screen. Data for the rad52 strain (AID 147);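 also: 0% = growth of vehicle-treated control cultures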; conditions: S. cerevisiae rad52 mutant growth inhibition, hits give high values
How it was run: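 Growth of repair-deficient yeast cells was compared between compound-treated and vehicle-treated cultures to give percent inhibition.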

[6] = NCI Yeast Anticancer Drug Screen. Data for the wt1 strain (AID 149);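 also: 0% = growth of vehicle-treated wt1 cultures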; conditions: S. cerevisiae wt1 strain (SPY 50644) growth inhibition, hits give high values
How it was run: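 Each compound is tested on wt1 yeast and the loss of growth versus vehicle gives the inhibition value.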

[7] = NCI Yeast Anticancer Drug Screen. Data for the rad50EPP+ strain (AID 151);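 also: 0% = growth of vehicle-treated control cultures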; conditions: S. cerevisiae rad50 mutant strain, hits give high values
How it was run: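 Measured: growth inhibition of rad50EPP+ yeast. Reference: vehicle-treated controls. Screen uses strains with defined genetic alterations in DNA damage repair or cell cycle control.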

[8] = NCI Yeast Anticancer Drug Screen. Data for the rad50 strain (AID 155);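 also: 0% = growth of vehicle-only cultures of the same strain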; conditions: S. cerevisiae rad50 strain growth inhibition, hits give high values
How it was run: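 Vehicle-treated cultures provide the reference for the growth inhibition reported for compound-exposed, repair-deficient yeast.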

[9] = NCI Yeast Anticancer Drug Screen. Data for the mec2-1 strain (AID 157); conditions: S. cerevisiae mec2-1 strain, hits give high values
How it was run: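 Compounds were applied to mec2-1 yeast cells. Their growth was then compared with that of vehicle-treated cultures to give growth inhibition.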

[10] = NCI Yeast Anticancer Drug Screen. Data for the rad14 strain (AID 159);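 also: 0% = growth of vehicle-treated control cultures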; conditions: S. cerevisiae rad14 strain growth inhibition, hits give high values
How it was run: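 Inhibition of growth is reported for a repair-deficient yeast mutant following compound treatment, calculated relative to cultures that received vehicle.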

[11] = NCI Yeast Anticancer Drug Screen. Data for the sgs1 mgt1 strain (AID 161);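 also: 0% = growth of cultures given vehicle only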; conditions: S. cerevisiae sgs1 mgt1 strain, hits give high values
How it was run: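 Yeast cells carrying a defined DNA-repair defect were exposed to test compounds. Growth inhibition was measured relative to vehicle-treated controls.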

[12] = NCI Yeast Anticancer Drug Screen. Data for the cln2 rad14 strain (AID 165);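 also: 0% = growth equal to vehicle treated cultures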; conditions: S. cerevisiae cln2 rad14 strain, hits give high values
How it was run: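 Strain: cln2 rad14 yeast, altered in cell cycle control and DNA damage repair. Read-out: growth inhibition vs vehicle.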

[13] = NCI Yeast Anticancer Drug Screen. Data for the bub3 strain (AID 167); conditions: S. cerevisiae bub3 mutant strain, hits give high values
How it was run: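 Mutant yeast screening strain plus compound; vehicle-treated cultures serve as the 0% inhibition reference.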

[14] = NCI Yeast Anticancer Drug Screen. Data for the wt2 strain (AID 169); conditions: S. cerevisiae wt2 strain growth inhibition, hits give high values
How it was run: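 Growth of compound-treated yeast is measured and expressed as inhibition relative to vehicle-only controls.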

[15] = NCI Yeast Anticancer Drug Screen. Data for the mgt1 strain (AID 153); conditions: S. cerevisiae mgt1 mutant growth inhibition, hits give high values
How it was run: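 Compounds were applied to mgt1 mutant yeast, and growth was then compared against vehicle-treated control cultures to give percent inhibition.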

[16] = NCI Yeast Anticancer Drug Screen. Data for the CLN2oe strain (AID 163);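 also: 0% = growth of vehicle-only control cultures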; conditions: S. cerevisiae CLN2oe strain, hits give high values
How it was run: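 Cells of an engineered yeast line with disturbed cell-cycle regulation are treated with compound. Inhibition of growth is then calculated relative to the vehicle-treated reference.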

[17] = at 5.0 µM (retest, dose inferred, filed as 0.5)
[18] = at 50.0 µM (retest, dose inferred, filed as 5.0)

Measured: growth inhibition

O=C1NC(=O)c2ccc([N+](=O)[O-])c3cccc1c23
inactive: [1]; at 1.2 µM 32% | [1]; at 3.7 µM 28% | [1]; at 11.0 µM 41% | [1]; at 33.0 µM 65% | [2]; at 1.2 µM 41% | [2]; at 3.7 µM 51% | [2]; at 11.0 µM 66% | [3]; [17] 51% | [3]; at 50.0 µM 37.5% | [4]; at 1.2 µM 48%
active: [1]; at 100.0 µM 75% | [2]; at 33.0 µM 78% | [2]; at 100.0 µM 74% | [3]; [18] 87% | [4]; at 3.7 µM 72% | [4]; at 11.0 µM 86% | [4]; at 33.0 µM 93% | [4]; at 100.0 µM 92%

O=C1CC(=O)c2ccccc21
inactive: [5]; at 1.2 µM -2% | [5]; at 3.7 µM -1% | [5]; at 11.0 µM 3% | [5]; at 33.0 µM 9% | [5]; at 100.0 µM 50% | [6]; at 1.2 µM 0% | [6]; at 3.7 µM -1% | [6]; at 11.0 µM 0% | [6]; at 33.0 µM 5% | [6]; at 100.0 µM 17% | [7]; at 1.2 µM -3% | [7]; at 3.7 µM -1% | [7]; at 11.0 µM 6% | [7]; at 33.0 µM 18% | [7]; at 100.0 µM 55% | [8]; at 1.2 µM 4% | [8]; at 3.7 µM 3% | [8]; [17] 3% | [8]; at 11.0 µM -9% | [8]; at 33.0 µM 14% | [8]; [18] 69% | [8]; at 100.0 µM 46% | [9]; at 1.2 µM 1% | [9]; at 3.7 µM 2% | [9]; [17] 1% | [9]; at 11.0 µM 4% | [9]; at 33.0 µM 10% | [9]; [18] 53% | [9]; at 50.0 µM 46.3% | [9]; at 100.0 µM 40% | [10]; at 1.2 µM 0% | [10]; at 3.7 µM 3% | [10]; at 11.0 µM 5% | [10]; at 33.0 µM 12% | [10]; at 100.0 µM 56% | [11]; [17] 3% | [11]; [18] 12% | [11]; at 50.0 µM 59.7% | [12]; [17] 0% | [12]; [18] 57% | [13]; at 1.2 µM -2% | [13]; at 3.7 µM -1% | [13]; [17] -4% | [13]; at 11.0 µM 0% | [13]; at 33.0 µM 3% | [13]; [18] 6% | [13]; at 50.0 µM 67.9% | [13]; at 100.0 µM 35% | [14]; at 1.2 µM 0% | [14]; at 3.7 µM 8% | [14]; at 11.0 µM 1% | [14]; at 33.0 µM 5% | [14]; at 100.0 µM 37% | [1]; at 1.2 µM -1% | [1]; at 3.7 µM 0% | [1]; at 11.0 µM 2% | [1]; at 33.0 µM 4% | [1]; at 100.0 µM 65% | [2]; at 1.2 µM -1% | [2]; at 3.7 µM 2% | [2]; at 11.0 µM 6% | [2]; at 33.0 µM 18% | [2]; at 100.0 µM 57% | [3]; [17] 1% | [3]; [18] 12% | [4]; at 1.2 µM -1% | [4]; at 3.7 µM 2% | [4]; at 11.0 µM 7% | [4]; at 33.0 µM 23%
active: [8]; at 50.0 µM 87.4% | [12]; at 50.0 µM 70.5% | [3]; at 50.0 µM 70% | [4]; at 100.0 µM 74%

CC(=O)OC1CC2C(C)(C)C(=O)C=C[C@]2(C)C2CCC3(C)C(=CCC3[C@H](CO)C[C@H](O)C(=O)C(C)(C)O)[C@]12C (some centres undefined)
active: [5]; at 100.0 µM 81% | [6]; at 100.0 µM 75% | [15]; at 33.0 µM 90% | [15]; at 100.0 µM 94% | [10]; at 100.0 µM 77% | [11]; [18] 93% | [11]; at 50.0 µM 88.8% | [16]; at 100.0 µM 82% | [13]; at 100.0 µM 78% | [14]; at 33.0 µM 86% | [14]; at 100.0 µM 95% | [1]; at 33.0 µM 86% | [1]; at 100.0 µM 92% | [2]; at 33.0 µM 87% | [2]; at 100.0 µM 93% | [4]; at 100.0 µM 74%
inactive: [5]; at 1.2 µM -7% | [5]; at 3.7 µM -4% | [5]; at 11.0 µM -3% | [5]; at 33.0 µM 11% | [6]; at 1.2 µM -26% | [6]; at 3.7 µM -17% | [6]; at 11.0 µM -31% | [6]; at 33.0 µM -21% | [15]; at 1.2 µM -26% | [15]; at 3.7 µM -34% | [15]; at 11.0 µM 53% | [8]; at 1.2 µM -5% | [8]; at 3.7 µM -18% | [8]; [17] -14% | [8]; at 11.0 µM -16% | [8]; at 33.0 µM 6% | [8]; [18] 23% | [8]; at 50.0 µM 44.9% | [8]; at 100.0 µM 62% | [9]; at 1.2 µM -56% | [9]; at 3.7 µM -56% | [9]; [17] -10% | [9]; at 11.0 µM -77% | [9]; at 33.0 µM -40% | [9]; [18] 12% | [9]; at 50.0 µM 42.8% | [9]; at 100.0 µM 53% | [10]; at 1.2 µM -42% | [10]; at 3.7 µM -46% | [10]; at 11.0 µM -29% | [10]; at 33.0 µM -5% | [11]; [17] 35% | [16]; at 1.2 µM -41% | [16]; at 3.7 µM -14% | [16]; at 11.0 µM -7% | [16]; at 33.0 µM 0% | [12]; [17] 32% | [12]; [18] 43% | [12]; at 50.0 µM 26.6% | [13]; at 1.2 µM -24% | [13]; at 3.7 µM -35% | [13]; [17] 13% | [13]; at 11.0 µM -41% | [13]; at 33.0 µM -29% | [13]; [18] 50% | [13]; at 50.0 µM 38.1% | [14]; at 1.2 µM -32% | [14]; at 3.7 µM -18% | [14]; at 11.0 µM 50% | [1]; at 1.2 µM -35% | [1]; at 3.7 µM -23% | [1]; at 11.0 µM 39% | [2]; at 1.2 µM -34% | [2]; at 3.7 µM -5% | [2]; at 11.0 µM 60% | [3]; [17] -6% | [3]; [18] 39% | [3]; at 50.0 µM 26.1% | [4]; at 1.2 µM -21% | [4]; at 3.7 µM -21% | [4]; at 11.0 µM -17% | [4]; at 33.0 µM 3%
